The list is not random: actives were taken first. Their share in the collection is about 11%.
PLK1 PBD block: qHTS for Inhibitors of PLK1-PDB (polo-like kinase 1 - polo-box domain): Primary Screen; Serine/threonine-protein kinase PLK1 (Homo sapiens), P53350; Plk1 PBD binding of FITC phosphopeptide, fluorescence polarization; Potency, µM, for inactives: max response, negative = inhibition, most hits filed as inhibitors; 360,000 tested, 2.8% active; AID 720504, 2013; note: series mostly up to about 57 µM; % is set by controls: 0 for no effect and ±100 for the full control effect; nearly all actives have a fitted effect of over 65% in size
HP1b binding inh: HTS for Inhibitors of HP1-beta Chromodomain Interactions with Methylated Histone Tails | Chromobox protein homolog 1 (Homo sapiens), P83916 | AlphaScreen HP1-beta / biotin-H3K9me3 peptide binding | Potency, µM (series often up to 114 µM), for inactives: at the highest dose activity change, negative = inhibition, usual class: inhibitors | 390,000 tested, 0.56% active; note: nearly all actives have a fitted effect of over 70% in size
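AlphaScreen: HP1-beta (50 nM) preformed 30 min with biotin-H3(1-18)K9me3 peptide (50 nM) in PBS pH 7.4, 0.01% Tween-20. Compound added for 30 min at RT, then streptavidin donor/nickel chelate acceptor beads (10 ug/mL) for 30 min.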
JMJD2A Tudor: qHTS Assay for Inhibitors of JMJD2A-Tudor Domain; AlphaScreen JMJD2A-Tudor / H3K4me3 peptide binding; Potency, µM (highest dose often 114 µM), for inactives: top-dose activity change, negative = inhibition, actives largely listed as inhibitors; 390,000 tested, 4.4% active; note: % is set by controls: 0 for no effect and ±100 for the full control effect; nearly all actives have a fitted effect of over 50% in size
G9a inh: qHTS Assay for Inhibitors of Histone Lysine Methyltransferase G9a | Histone-lysine N-methyltransferase EHMT2 (Homo sapiens), Q96KQ7 | G9a H3K9 monomethylation, AlphaScreen, 2 h | Potency, µM (highest dose often 102 µM), without a hit: at the top dose activity, negative = inhibition, actives largely listed as inhibitors | 350,000 tested, 8.8% active | AID 504332, 2011; note: % is set by controls: 0 for no effect and ±100 for the full control effect; nearly all actives have a fitted effect of over 75% in size
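G9a (20 nM) preincubated 15 min RT with compounds, then 500 nM biotinylated H3K9 peptide and 20 uM SAM added; 2 h RT reaction. Monomethyl-H3K9 product detected by AlphaScreen with anti-H3K9me1 antibody, streptavidin donor and anti-rabbit IgG acceptor beads.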
BAZ2B block: qHTS Assay for Inhibitors of BAZ2B; Bromodomain adjacent to zinc finger domain protein 2B (Homo sapiens), Q9UIF8; AlphaScreen BAZ2B-H3K14Ac peptide displacement; Potency, µM (highest dose often 114 µM), without a hit: at the top dose activity change, negative = inhibition, hits mostly inhibitors; 360,000 tested, 4.4% active; AID 504333, 2011; note: % is set by controls: 0 for no effect and ±100 for the full control effect; nearly all actives have a fitted effect of over 60% in size
Target sequence (Q9UIF8 whole entry, looked up, the tested form may be a part): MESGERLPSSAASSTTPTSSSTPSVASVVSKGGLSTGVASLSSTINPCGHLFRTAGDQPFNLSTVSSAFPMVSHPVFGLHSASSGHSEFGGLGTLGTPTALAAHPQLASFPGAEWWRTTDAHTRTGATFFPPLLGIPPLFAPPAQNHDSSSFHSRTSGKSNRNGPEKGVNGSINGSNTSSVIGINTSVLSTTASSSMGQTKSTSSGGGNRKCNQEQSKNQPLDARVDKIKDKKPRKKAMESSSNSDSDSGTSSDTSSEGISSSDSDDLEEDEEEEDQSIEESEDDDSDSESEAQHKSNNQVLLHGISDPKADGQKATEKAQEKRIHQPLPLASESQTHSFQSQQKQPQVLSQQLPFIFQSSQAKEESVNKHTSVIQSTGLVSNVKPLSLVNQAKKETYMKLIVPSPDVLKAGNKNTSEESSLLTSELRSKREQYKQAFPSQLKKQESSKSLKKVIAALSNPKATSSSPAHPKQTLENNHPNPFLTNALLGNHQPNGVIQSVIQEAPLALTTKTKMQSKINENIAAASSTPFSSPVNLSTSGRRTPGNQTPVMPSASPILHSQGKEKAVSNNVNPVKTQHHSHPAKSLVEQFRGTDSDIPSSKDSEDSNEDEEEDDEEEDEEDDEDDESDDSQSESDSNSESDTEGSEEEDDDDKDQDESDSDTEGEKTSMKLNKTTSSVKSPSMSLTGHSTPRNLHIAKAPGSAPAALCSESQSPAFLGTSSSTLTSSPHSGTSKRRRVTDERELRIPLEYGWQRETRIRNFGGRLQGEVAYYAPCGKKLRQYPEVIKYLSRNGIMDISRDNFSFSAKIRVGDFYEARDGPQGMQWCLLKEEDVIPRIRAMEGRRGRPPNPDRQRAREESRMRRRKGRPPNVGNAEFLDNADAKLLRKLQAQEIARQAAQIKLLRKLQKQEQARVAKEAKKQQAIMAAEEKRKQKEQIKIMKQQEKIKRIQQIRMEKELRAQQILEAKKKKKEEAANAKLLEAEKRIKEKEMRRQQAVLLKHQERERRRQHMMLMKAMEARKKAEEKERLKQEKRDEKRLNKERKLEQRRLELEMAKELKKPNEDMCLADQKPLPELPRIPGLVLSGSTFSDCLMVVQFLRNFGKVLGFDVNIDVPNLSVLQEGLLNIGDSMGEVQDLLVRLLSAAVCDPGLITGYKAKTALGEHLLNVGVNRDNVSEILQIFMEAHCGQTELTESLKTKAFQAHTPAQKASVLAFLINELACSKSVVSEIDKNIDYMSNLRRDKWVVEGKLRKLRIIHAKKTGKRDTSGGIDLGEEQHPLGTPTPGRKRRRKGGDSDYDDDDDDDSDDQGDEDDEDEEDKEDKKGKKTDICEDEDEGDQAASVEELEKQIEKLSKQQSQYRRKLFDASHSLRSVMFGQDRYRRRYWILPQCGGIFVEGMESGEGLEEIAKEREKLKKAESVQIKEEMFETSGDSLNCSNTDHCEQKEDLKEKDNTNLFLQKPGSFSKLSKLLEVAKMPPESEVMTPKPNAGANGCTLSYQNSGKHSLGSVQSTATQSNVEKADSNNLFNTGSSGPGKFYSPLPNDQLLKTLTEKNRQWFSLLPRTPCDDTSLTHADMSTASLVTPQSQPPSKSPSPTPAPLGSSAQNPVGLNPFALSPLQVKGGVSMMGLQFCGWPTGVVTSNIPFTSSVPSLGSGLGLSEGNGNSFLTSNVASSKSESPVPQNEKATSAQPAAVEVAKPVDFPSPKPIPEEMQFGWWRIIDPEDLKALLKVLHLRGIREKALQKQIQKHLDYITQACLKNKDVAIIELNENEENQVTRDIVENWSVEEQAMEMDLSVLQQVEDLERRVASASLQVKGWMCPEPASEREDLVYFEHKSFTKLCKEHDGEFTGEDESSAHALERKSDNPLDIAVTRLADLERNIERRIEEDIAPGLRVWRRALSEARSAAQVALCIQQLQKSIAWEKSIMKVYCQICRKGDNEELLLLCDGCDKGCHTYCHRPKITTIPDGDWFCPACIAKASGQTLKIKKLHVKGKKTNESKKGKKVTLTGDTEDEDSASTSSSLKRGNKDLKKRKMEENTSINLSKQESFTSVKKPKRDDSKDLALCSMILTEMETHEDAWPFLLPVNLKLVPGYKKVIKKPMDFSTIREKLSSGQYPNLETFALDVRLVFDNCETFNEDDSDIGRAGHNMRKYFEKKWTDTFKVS
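BAZ2B (50 nM) with biotin-H3(5-23)K14Ac peptide (50 nM) in PBS pH 7.4, 0.01% Tween-20, preformed 30 min, then compound 30 min at room temperature; top concentration 110uM. AlphaScreen streptavidin donor/nickel chelate acceptor beads (10 ug/mL final), 20 min dark, signal read.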
VDR inh: Inhibitors of the vitamin D receptor (VDR): qHTS; 400,000 tested, 0.93% active; AID 504847, 2011; VDR-SRC2-3 peptide fluorescence polarization, 2 h; Potency, µM, for inactives: max response, negative = inhibition, hits mostly inhibitors; Vitamin D3 receptor (Homo sapiens), P11473; note: % is set by controls: 0 for no effect and ±100 for the full control effect
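Measured by FP: displacement of SRC2-3 coactivator peptide from VDR by library compounds, following a two-hour ambient incubation.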
* marks the source's active call; other numbers are inactive results; ? = inconclusive; . = not tested or not shown; ! = not active in a repeat; [ ] = another dose, or the depositor's remark. Calls come from the whole dose curve; as a rule, active = well fitted curve in the direction sought with a large enough effect; inconclusive = small, poorly fitted or top-dose-only effect, or another doubt; inactive = no such curve, though single readings can be large; an effect the other way counts as inactive or inconclusive. Potency is the fitted concentration of half-maximal effect.

SMILES | PLK1 PBD block | HP1b binding inh | JMJD2A Tudor | G9a inh | BAZ2B block | VDR inh
CCCc1c(OCCCCc2nn[nH]n2)ccc(C(C)=O)c1O | -20% | 41% | 0% | ? | -13% | 45µM*
Cc1cc(/C=C2\NC(=O)N(Cc3ccc(Cl)cc3)C2=O)c(C)n1C | -2% | 22% | -29% | 16µM* | -28% | -12%
CC(=O)c1cccc(N=Cc2c(O)c3ccccc3oc2=O)c1 | -3% | 36% | -17% | -18% | -31% | 8%
CC(C(=O)NC1C=CS(=O)(=O)C1)N1C(=O)/C(=C/c2ccc(Cl)cc2)SC1=S (stereo not drawn) | ? | -26% | ? | . | 22µM* | ?
CC(C)c1ccc(C(=O)NNC(=O)c2n[nH]c(=O)c3ccccc23)cc1 | -5% | 27% | -15% | 5µM* | 8% | 8%
c1ccc(CNCCCNCCCCNCCCNCc2ccccc2)cc1 | -9% | 17% | -2% | . | . | -10%
Cc1nnc(SCC(=O)c2cc(C)n(C3CC3)c2C)s1 | -4% | -9% | -31% | . | 13% | -12%
CCOC(=O)c1c(N)n(-c2ccc(CC)cc2)c2nc3ccccc3nc12 | . | 41% | 16% | 4%[59 µM] | 7% | -10%
Cc1ccccc1OC(=O)c1cccnc1 | -1% | 34% | 0% | 35%[59 µM] | -25% | -20%
COc1c[nH]n(C2CCCCC2)c(=O)c1=O | -4% | 7% | 20µM* | 22µM* | ? | 0%
COc1ccc(N(C(=O)CS(=O)CC(=O)Nc2ccc(F)cc2)C(C(=O)NC2CCCCC2)c2cccs2)cc1 (stereo not drawn) | -14% | 12% | -1% | 15% | 4% | -15%
Cc1cc(OCC(=O)NC(Cc2ccc(Cl)cc2)C(=O)O)c2c(C)c(C)c(=O)oc2c1 (stereo not drawn) | -20% | 23% | -14% | . | 2% | ?
CN(CC(=O)Nc1ccc(F)cc1)C(=O)COC(=O)C1CCN(c2ccc(C(F)(F)F)cn2)CC1 | 1% | 30% | -41% | 79µM* | -5% | -5%
Cc1noc(C)c1CSc1nc2ccccc2n1CCc1ccccc1 | ? | 0% | 4% | ? | 8% | 79µM*
COc1ccc(NC(=O)c2ccco2)cc1NC(=O)c1cc(Br)ccc1Cl | . | 4% | -25% | -2%[59 µM] | -6% | 6%
N#Cc1c2n(c(=S)n(-c3ccccc3[N+](=O)[O-])c1=O)CCCCC2 | -24% | -7% | ? | 40µM* | . | -7%
NC(=O)c1ccc(NC(=O)COC(=O)c2cc([N+](=O)[O-])ccc2N2CCOCC2)cc1 | -10% | 7% | -14% | 13µM* | -8% | -9%
CC(=O)c1ccc(N2CCN(C(=O)Cn3ncc4c3-c3ccccc3OC4)CC2)cc1 | . | 2% | -25% | -8%[59 µM] | -17% | -3%
CC(C)CNc1oc(-c2ccccc2Cl)nc1C#N | -20% | ? | -22% | 40µM* | ? | 13%
O=C(NNC(=S)NCC1CCCO1)c1cccc(S(=O)(=O)N2CCOCC2)c1 (stereo not drawn) | -18% | 20% | -10% | 50µM* | -3% | 6%
Cc1cccc(C(C)(C)C)c1OCCn1ccnc1 | -7% | 50µM* | 1.3µM* | 18µM* | 79µM* | -2%
O=C(CCS(=O)(=O)c1ccc(Br)cc1)Nc1ccc2c(c1)OCO2 | ? | ? | 50µM* | ? | 50µM* | -10%
CCOC(=O)[C@]12CCCC=C1N(Cc1ccco1)C(=O)[C@H](CC(=O)NCCCCc1ccccc1)C2 | -8% | . | . | . | . | .
Cc1cc(Cl)cc(Cl)c1OCCOCCN(C)C | 2% | ? | 6.3µM* | 11µM* | ? | -11%
Cc1ccc(N2CC(NC(=O)c3ccccc3C(F)(F)F)CC2=O)cc1C (stereo not drawn) | . | 43% | -4% | -1%[59 µM] | 1% | 12%
SMILES | PLK1 PBD block | HP1b binding inh | JMJD2A Tudor | G9a inh | BAZ2B block | VDR inh
C/C(=N\Nc1ncc(Cl)cc1Cl)c1ccc(N2CCOCC2)cc1 | -1% | 21% | -1% | 56µM* | 50µM* | -5%
Cc1cccc(N(Cc2ccccc2)C(=O)c2ccc(S(C)(=O)=O)cc2)c1 | -8% | 6% | -11% | ? | -16% | -12%
O=C(CCS(=O)(=O)c1cccc2nonc12)Nc1ccc(Br)cc1 | ? | 5% | 79µM*! | 8% | -1% | -30%
O=C(NCCCN1CCCC1=O)C1CCN(S(=O)(=O)c2ccc(Cl)cc2)CC1 | -9% | 28% | -4% | 17%[12.7 µM] | 4% | -11%
CCCSc1nc2c(c(=O)[nH]c(=O)n2C)n1CC(O)COc1ccccc1 (stereo not drawn) | -30% | -3% | -9% | 50µM* | 2% | -20%
CCOC(=O)CCN(c1ccccc1)S(=O)(=O)c1ccc(-c2ccc(=O)[nH]n2)s1 | -3% | 8% | ? | -13% | -9%[57.1 µM] | 1%
CC1=CC(c2ccc(Cl)cc2)n2nc(NC(=O)CCC(=O)O)nc2N1 (stereo not drawn) | -28% | 9% | ? | 20µM* | 50µM* | -7%
CCOc1ccc(-c2csc(Cn3c(CN4CCN(C)CC4)nc4ccccc4c3=O)n2)cc1 | 24µM* | ? | 22µM* | 22µM* | ? | ?
O=[N+]([O-])c1ccc(Nc2nc(N/N=C/c3cccc(F)c3)nc(N3CCCC3)n2)cc1 | 3% | 10% | -28% | -13% | -37% | 2%
CCn1c(SCC(=O)c2ccccc2)nc2sc3c(c2c1=O)CCN(C)C3 | -27% | -38% | ? | 25µM* | -39% | -6%
O=C1CC(=O)N(C2CCCCC2)C(=O)N1c1ccccc1S(=O)(=O)Oc1ccccc1 | -14% | . | . | . | . | .
Cc1ccc2c(CC(=O)Nc3ccc(F)c(S(=O)(=O)N4CCOCC4)c3)coc2c1 | -4% | 25% | -16% | -9%[12.7 µM] | 5% | -4%
COc1cc(CNC(=O)c2ccc3c(c2)S(=O)(=O)c2ccccc2C3=O)cc(OC)c1 | 4% | 15% | -34% | . | . | -7%
CCN(CC)C(=O)COc1coc(CN2CCN(c3ccccc3)CC2)cc1=O | -7% | 25% | -6% | 27%[0.501 µM] | -4% | -4%
COc1ccc(-n2c(=O)c3ccccc3c3ccccc3c2=O)cc1 | -15% | 35% | 5% | 10µM* | -30% | -4%
Cc1ccc(C(=O)NN2C(=O)CSC2=S)cc1 | -5% | 20% | -28% | -16%[59 µM] | -28% | -2%
CC1=NN(c2ccccc2)C(=O)/C1=C\c1cn(C)c2ccccc12 | -10% | 16µM* | 8.9µM* | 11µM* | 3.5µM* | -15%
O=C(NCc1ccco1)c1ccc(C(=O)NCc2ccco2)s1 | 11µM* | -27% | -10%[11.4 µM] | 6%[12.7 µM] | -6% | -23%
